This is an account of results in ChEMBL document CHEMBL1961873, “Compounds: GSK PKIS; Assays: Nanosyn kinase panel” (2012).

The structures appear in SMILES notation.

In assay [1] the target is Mitogen-activated protein kinase 3 (Homo sapiens) (UniProt P27361). Conditions: at 1 µM.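 Note: values are mean percent inhibition of MAPK3.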
The target of assay [2] is SRSF protein kinase 3 (Homo sapiens) (UniProt Q9UPE1). Conditions: at 0.1 µM.
Assay [3] has the same target. Conditions: at 1 µM.
Assay [4] deals with Mitogen-activated protein kinase 14 (Homo sapiens) (UniProt Q16539). The note with it: at 0.1 µM.
Chain of Mitogen-activated protein kinase 14 (Homo sapiens) (Q16539 whole entry): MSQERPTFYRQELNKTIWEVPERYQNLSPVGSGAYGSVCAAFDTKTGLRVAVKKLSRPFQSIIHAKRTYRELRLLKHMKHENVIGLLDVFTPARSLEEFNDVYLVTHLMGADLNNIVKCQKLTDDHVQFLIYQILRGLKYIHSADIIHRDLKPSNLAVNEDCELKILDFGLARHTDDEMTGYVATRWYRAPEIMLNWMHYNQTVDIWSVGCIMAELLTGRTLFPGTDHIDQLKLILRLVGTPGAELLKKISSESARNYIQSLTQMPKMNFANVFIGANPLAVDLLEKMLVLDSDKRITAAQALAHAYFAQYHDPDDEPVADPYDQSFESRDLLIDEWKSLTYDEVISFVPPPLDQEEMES
The target is the same in assay [5]. The note with it: at 1 µM.
Assay [6] has as its target Mitogen-activated protein kinase 11 (Homo sapiens) (UniProt Q15759). Conditions: at 0.1 µM.
For assay [7] the target is unchanged. The note with it: at 1 µM.
Assay [8] concerns the target T1, Mitogen-activated protein kinase 13 (Homo sapiens) (UniProt O15264).
T1 sequence (whole entry): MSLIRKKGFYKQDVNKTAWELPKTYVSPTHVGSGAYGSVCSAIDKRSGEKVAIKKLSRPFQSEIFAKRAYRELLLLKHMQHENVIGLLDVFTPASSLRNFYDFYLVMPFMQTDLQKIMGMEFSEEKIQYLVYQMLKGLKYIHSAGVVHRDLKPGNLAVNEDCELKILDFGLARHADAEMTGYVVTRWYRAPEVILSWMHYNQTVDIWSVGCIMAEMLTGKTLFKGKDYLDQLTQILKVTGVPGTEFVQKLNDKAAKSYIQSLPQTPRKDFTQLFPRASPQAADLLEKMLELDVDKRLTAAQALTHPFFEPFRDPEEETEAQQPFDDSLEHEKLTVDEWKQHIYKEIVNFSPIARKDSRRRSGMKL
Conditions: at 0.1 µM.

In assay [9] the target is T1, Mitogen-activated protein kinase 13 (Homo sapiens). The note with it: at 1 µM.
Assay [10] deals with T2, Mitogen-activated protein kinase 12 (Homo sapiens) (UniProt P53778).
T2 sequence (whole entry): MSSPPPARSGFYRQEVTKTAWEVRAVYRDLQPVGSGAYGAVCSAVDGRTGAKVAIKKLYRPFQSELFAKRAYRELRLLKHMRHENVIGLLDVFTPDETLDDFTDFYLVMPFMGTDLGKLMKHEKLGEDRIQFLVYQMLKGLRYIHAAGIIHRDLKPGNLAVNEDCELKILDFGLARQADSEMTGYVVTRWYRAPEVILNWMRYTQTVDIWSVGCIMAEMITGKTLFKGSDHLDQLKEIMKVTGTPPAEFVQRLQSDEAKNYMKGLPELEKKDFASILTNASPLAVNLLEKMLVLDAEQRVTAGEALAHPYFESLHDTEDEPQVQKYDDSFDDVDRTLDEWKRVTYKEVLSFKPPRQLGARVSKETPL
The note with it: at 0.1 µM.

For assay [11], the target named is T2, Mitogen-activated protein kinase 12 (Homo sapiens). Conditions: at 1 µM.
Assay [12] has as its target SRSF protein kinase 1 (Homo sapiens) (UniProt Q96SB4). Conditions: at 0.1 µM.
The target is the same in assay [13]. Conditions: at 1 µM.
The target in assay [14] is Phosphatidylinositol 4,5-bisphosphate 3-kinase catalytic subunit alpha isoform (Homo sapiens) (UniProt P42336). Conditions: at 0.1 µM.
Chain of Phosphatidylinositol 4,5-bisphosphate 3-kinase catalytic subunit alpha isoform (Homo sapiens) (P42336 whole entry, canonical isoform): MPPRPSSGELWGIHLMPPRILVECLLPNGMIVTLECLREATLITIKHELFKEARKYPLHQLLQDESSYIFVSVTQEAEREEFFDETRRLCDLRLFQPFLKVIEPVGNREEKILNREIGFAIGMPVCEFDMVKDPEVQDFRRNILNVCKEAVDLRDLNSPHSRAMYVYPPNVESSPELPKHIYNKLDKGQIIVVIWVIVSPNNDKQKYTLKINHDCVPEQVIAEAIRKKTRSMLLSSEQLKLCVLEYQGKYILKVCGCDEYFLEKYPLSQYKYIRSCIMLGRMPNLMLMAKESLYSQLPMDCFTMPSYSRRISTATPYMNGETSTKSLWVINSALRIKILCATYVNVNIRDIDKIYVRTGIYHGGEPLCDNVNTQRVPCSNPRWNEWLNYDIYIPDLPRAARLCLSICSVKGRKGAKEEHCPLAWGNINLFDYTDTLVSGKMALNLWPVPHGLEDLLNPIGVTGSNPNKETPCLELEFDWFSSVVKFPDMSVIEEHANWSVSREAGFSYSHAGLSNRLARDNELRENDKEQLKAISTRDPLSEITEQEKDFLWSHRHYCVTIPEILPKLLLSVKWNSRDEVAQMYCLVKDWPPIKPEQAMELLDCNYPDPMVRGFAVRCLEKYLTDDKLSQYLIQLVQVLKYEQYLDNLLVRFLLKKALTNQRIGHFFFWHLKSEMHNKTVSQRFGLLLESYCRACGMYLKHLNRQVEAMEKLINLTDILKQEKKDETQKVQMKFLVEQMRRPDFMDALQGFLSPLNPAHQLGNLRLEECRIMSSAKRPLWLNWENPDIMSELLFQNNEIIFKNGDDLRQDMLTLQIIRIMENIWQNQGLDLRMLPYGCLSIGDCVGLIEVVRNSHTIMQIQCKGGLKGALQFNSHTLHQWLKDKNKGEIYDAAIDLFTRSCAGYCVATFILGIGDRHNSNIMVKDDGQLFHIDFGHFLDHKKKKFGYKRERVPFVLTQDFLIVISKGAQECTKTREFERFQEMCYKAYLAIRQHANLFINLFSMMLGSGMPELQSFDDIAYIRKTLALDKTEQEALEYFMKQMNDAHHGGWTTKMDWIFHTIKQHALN
Assay [15] has the same target. The note with it: at 1 µM.
The target in assay [16] is T3, Phosphatidylinositol 4,5-bisphosphate 3-kinase catalytic subunit delta isoform (Homo sapiens) (UniProt O00329).
T3 sequence (whole entry): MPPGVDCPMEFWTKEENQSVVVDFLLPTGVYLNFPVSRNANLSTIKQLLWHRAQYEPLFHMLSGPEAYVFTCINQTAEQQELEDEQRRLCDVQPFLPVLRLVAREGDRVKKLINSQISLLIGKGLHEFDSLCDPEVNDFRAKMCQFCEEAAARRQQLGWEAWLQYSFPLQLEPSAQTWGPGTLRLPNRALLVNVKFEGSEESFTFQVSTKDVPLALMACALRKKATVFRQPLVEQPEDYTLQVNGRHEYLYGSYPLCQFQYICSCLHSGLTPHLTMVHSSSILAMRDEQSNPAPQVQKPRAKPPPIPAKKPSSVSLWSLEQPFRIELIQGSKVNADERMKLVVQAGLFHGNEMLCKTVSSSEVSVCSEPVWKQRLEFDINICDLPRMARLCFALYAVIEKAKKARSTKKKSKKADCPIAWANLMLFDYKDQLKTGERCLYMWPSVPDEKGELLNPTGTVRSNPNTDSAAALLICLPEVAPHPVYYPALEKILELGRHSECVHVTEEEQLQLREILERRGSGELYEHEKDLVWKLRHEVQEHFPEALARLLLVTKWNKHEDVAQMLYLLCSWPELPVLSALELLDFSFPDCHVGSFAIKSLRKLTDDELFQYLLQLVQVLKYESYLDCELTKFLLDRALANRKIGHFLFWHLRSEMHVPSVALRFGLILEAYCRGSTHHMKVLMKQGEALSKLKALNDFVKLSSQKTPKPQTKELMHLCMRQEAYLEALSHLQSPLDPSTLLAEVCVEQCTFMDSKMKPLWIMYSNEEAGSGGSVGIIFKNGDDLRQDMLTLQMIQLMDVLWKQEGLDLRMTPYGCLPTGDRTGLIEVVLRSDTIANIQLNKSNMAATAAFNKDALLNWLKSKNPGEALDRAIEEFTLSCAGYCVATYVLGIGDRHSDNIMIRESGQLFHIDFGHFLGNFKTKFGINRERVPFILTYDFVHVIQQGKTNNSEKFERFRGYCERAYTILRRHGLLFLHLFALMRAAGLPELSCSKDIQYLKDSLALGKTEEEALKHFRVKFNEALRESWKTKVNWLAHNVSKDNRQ
Conditions: at 0.1 µM.

Assay [17] concerns the target T3, Phosphatidylinositol 4,5-bisphosphate 3-kinase catalytic subunit delta isoform (Homo sapiens). Conditions: at 1 µM.
For assay [18], the target named is Phosphatidylinositol 4-kinase beta (Homo sapiens) (UniProt Q9UBF8). Conditions: at 0.1 µM.
Chain of Phosphatidylinositol 4-kinase beta (Homo sapiens) (Q9UBF8 2-816 limits assumed): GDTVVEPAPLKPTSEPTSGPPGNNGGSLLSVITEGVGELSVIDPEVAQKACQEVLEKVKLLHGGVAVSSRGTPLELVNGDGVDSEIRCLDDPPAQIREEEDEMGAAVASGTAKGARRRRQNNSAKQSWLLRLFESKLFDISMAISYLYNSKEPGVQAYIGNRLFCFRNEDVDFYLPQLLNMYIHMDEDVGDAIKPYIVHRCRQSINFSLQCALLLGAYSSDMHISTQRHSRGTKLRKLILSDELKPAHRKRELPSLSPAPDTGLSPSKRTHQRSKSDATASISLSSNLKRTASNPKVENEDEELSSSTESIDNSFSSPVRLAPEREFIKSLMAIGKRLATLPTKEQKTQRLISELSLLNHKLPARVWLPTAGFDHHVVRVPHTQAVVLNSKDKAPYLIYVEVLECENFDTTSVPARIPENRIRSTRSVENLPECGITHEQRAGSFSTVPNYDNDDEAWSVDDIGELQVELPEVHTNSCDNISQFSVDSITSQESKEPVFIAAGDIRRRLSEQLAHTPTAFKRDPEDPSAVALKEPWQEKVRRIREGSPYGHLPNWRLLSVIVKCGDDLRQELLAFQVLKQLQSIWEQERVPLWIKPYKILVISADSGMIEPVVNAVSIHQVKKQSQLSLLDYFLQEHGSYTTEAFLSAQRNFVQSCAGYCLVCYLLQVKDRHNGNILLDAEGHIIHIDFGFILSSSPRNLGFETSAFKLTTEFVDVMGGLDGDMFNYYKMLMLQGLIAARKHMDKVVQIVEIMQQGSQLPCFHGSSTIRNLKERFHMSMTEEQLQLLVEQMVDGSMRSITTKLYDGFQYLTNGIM
For assay [19] the target is unchanged. Conditions: at 1 µM.
Assay [20] addresses Sphingosine kinase 1 (Homo sapiens) (UniProt Q9NYA1). Conditions: at 0.1 µM.

Chain of SRSF protein kinase 3 (Homo sapiens) (Q9UPE1 whole entry): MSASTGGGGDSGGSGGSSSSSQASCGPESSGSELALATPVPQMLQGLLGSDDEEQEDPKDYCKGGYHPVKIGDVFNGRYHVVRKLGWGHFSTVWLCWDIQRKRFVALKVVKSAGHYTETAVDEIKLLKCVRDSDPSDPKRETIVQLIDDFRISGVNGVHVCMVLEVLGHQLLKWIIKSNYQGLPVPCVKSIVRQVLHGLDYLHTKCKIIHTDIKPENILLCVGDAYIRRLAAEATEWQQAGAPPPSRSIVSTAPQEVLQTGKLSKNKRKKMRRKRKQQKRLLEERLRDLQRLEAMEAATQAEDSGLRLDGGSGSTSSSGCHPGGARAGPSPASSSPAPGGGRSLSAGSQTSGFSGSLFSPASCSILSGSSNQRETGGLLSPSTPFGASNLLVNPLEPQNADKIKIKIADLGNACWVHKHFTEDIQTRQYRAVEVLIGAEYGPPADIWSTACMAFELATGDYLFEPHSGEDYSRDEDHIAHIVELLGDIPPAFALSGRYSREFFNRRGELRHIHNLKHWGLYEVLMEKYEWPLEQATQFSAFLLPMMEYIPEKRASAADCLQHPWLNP
Chain of Mitogen-activated protein kinase 11 (Homo sapiens) (Q15759 whole entry): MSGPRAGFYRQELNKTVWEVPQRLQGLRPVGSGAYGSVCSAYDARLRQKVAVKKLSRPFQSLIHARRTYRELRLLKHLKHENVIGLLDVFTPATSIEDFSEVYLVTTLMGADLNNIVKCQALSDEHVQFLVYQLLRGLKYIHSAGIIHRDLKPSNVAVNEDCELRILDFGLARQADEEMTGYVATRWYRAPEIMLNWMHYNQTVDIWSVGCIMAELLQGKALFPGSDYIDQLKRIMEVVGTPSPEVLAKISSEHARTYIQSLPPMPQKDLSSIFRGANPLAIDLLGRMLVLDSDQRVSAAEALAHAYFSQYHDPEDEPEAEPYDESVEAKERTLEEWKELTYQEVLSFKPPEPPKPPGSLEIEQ
Chain of SRSF protein kinase 1 (Homo sapiens) (Q96SB4 whole entry): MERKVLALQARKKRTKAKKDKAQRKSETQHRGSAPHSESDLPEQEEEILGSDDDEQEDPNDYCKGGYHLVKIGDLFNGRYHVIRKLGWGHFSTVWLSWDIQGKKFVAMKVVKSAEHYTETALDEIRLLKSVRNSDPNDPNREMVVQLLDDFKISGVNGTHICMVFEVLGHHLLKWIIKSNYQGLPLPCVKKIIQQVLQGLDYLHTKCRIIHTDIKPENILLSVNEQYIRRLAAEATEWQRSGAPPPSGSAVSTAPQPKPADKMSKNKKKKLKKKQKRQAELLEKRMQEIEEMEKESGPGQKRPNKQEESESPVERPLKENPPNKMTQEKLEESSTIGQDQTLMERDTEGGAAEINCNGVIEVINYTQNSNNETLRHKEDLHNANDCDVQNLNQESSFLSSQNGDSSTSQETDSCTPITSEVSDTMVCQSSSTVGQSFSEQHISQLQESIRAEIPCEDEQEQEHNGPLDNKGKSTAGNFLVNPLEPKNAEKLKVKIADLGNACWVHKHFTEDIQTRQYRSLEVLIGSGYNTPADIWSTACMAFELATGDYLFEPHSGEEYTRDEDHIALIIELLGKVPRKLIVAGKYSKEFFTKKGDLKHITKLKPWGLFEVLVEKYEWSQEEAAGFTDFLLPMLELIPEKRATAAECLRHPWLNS
Chain of Mitogen-activated protein kinase 3 (Homo sapiens) (P27361 whole entry): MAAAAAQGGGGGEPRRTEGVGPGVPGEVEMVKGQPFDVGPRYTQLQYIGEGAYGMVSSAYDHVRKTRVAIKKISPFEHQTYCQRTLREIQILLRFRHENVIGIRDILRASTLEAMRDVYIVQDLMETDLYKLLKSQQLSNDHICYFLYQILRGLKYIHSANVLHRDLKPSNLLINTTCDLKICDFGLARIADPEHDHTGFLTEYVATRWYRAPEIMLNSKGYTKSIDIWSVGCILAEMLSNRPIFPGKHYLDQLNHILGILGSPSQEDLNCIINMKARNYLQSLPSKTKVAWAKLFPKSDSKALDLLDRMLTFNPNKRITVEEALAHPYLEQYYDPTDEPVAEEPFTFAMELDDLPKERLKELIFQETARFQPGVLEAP
Chain of Sphingosine kinase 1 (Homo sapiens) (Q9NYA1 whole entry): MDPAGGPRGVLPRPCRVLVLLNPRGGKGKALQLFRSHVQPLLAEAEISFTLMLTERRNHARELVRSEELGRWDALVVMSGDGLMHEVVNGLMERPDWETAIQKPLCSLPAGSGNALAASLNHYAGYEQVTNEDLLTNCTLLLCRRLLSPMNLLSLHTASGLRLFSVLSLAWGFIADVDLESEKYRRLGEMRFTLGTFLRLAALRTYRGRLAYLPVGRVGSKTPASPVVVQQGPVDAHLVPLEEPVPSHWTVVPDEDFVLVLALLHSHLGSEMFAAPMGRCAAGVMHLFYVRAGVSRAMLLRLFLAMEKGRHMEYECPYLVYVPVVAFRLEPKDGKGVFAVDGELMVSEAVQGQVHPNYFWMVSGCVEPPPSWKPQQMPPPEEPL

As a reminder, the inhibition is the relative decrease from the control value, in per cent. For the compound `NC(=O)c1sc(-n2cnc3ccc(C(F)(F)F)cc32)cc1OCc1ccccc1Br`, the inhibition in [1] is 0.62%; in [2], -1.67%; in [3], -0.41%; in assay [4], 8.95%; in assay [5], 10.3%; in assay [6], 2.71%. Further, the inhibition in assay [7] was 5.44%; in assay [8] it was -1.12%; in assay [9] it was 3.69%; in [10] it was 1.64%; in assay [11], 2.37%; in [12], -1.69%. For the same compound, the inhibition was -2.85% in [13]; 3.78% in [14]; 4.29% in [15]; 1.52% in [16]; 4.21% in assay [17]; -2.33% in assay [18]. Besides, the inhibition is -2.08% in assay [19] and 2.38% in assay [20].

Turning to `COC(=O)Nc1nc2ccc(Oc3ccc(NC(=O)Nc4cccc(Cl)c4)cc3)cc2[nH]1`, the inhibition is -0.19% in assay [1]; -1.41% in [2]; 1.25% in assay [3]; 7.99% in assay [4]; 12% in [5]; 3.94% in assay [6]. In addition, the inhibition in [7] is 8.82%; in assay [8], 0.49%; in [9] it was -0.38%; in assay [10], 0.03%; in assay [11] it was 0.02%; in [12] it was -2.58%. In addition, the inhibition in assay [13] is -2.98%; in [14] it was -0.11%; in assay [15], 4.1%; in assay [16], -0.7%; in assay [17], 3.93%; in assay [18] it was 3.19%. The inhibition is -4.1% in [19] and 1.12% in [20].

`Cc1ccc2c(-c3ccnc(Nc4ccccc4)n3)c(-c3ccc(F)cc3)nn2n1`: the inhibition in assay [1] turned out to be 14.5%; in [2], 1.07%; in assay [3], 1.53%; in assay [4], 71%; in assay [5], 88.5%; in assay [6], 34.1%. For the same compound, the inhibition in assay [7] was 73.3%; in [8], -0.61%; in assay [9] it was 5.7%; in [10] it was 0.48%; in assay [11], 2.32%; in assay [12], -1.57%. The inhibition in assay [13] is -2.42%; in assay [14], 2.88%; in assay [15] it was 0.97%; in [16] it was 2.44%; in assay [17], 4.54%; in assay [18], 2.52%. Also, the results for the inhibition in assay [19] and in assay [20] were 1.56% and 0%, respectively.

For the compound `CCCN1CCC(c2ccc(Nc3nc(Nc4cc(F)ccc4C(N)=O)c4cc[nH]c4n3)c(OC)c2)CC1`, the inhibition was 13.1% in [1]; 0.67% in assay [2]; 25.4% in [3]; 1.69% in [4]; 11.7% in [5]; 6.28% in [6]. The inhibition was 14.3% in [7]; 0.03% in assay [8]; 5.13% in [9]; 1.44% in assay [10]; 2.82% in assay [11]; -0.15% in [12]. The inhibition was 12.7% in assay [13]; 3.82% in [14]; 3.17% in assay [15]; 2.18% in assay [16]; 13.3% in [17]; -9.61% in [18]. In addition, the inhibition in [19] is -8.79%; in [20] it was -0.97%.

As to `CCn1c(-c2nonc2N)nc2c(C#CC(C)(C)O)ncc(OC3CCNCC3)c21`, the inhibition in assay [1] was 4.59%; in assay [2], 2.87%; in assay [3], -1.64%; in assay [4], 8.8%; in assay [5] it was 11.3%; in [6], 1.59%. Also, the inhibition is 7.19% in [7]; 1.55% in [8]; 2.9% in assay [9]; 2.41% in [10]; 3.11% in assay [11]; -3.24% in assay [12]. The inhibition in assay [13] is -2.54%; in assay [14] it was 2.27%; in assay [15], 1.82%; in [16], -0.02%; in assay [17], 0.63%; in [18] it was 4.47%. Moreover, the figures for the inhibition in assay [19] and in assay [20] were 0.66% and -1.2%, respectively.

For the compound `Cc1cccc(Nc2ncc(-c3ccccc3)o2)c1`, the inhibition in assay [1] was 3.87%; in [2], 3.41%; in [3], -1.61%; in assay [4] it was 5.91%; in assay [5] it was 6.59%; in [6], 3.23%. In addition, the inhibition was 6.62% in assay [7]; 1.76% in assay [8]; 2.94% in [9]; 2.73% in [10]; 4.77% in [11]; -2.35% in [12]. Also, the inhibition was 0.2% in assay [13]; 0.69% in assay [14]; -0.17% in assay [15]; 0.73% in [16]; 1.52% in assay [17]; 1.05% in assay [18]. Moreover, the results for the inhibition in assay [19] and in assay [20] were 2.54% and 1%, respectively.
